The list is not random: actives were taken first. Their share in the collection is about 4%.
UGM FP inh = blocks M. tuberculosis UGM enzyme. P9WIQ1. purified UGM, fluorescence polarization probe displacement. inhibition, % at 10 µM. hit rate 0.06% among 320,000. AID 504406; in the data active means inhibition above about 10%, passing the limit was not always enough; inconclusive means no clear call, values can overlap the other calls
Rv3671c inh = inhibits the M. tuberculosis serine protease Rv3671c; inhibition, % at 5.96 µM; hit rate 0.048% among 320,000; in the data active means inhibition above about 38%;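 further: extracellular domain of Rv3671c used as enzyme; 0% = enzyme with DMSO and 100% = no enzyme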
Mtb betalactam = beta-lactam sensitization of Mtb H37Rv. M. tuberculosis H37Rv growth with meropenem, percent inhibition. inhibition, % at 25 µM. hit rate 0.27% among 330,000. AID 434955; call rule not given here;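 further: growth measured after seven days incubation then overnight dye step; 0% = bacteria only wells and 100% = bacteria with antibiotic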
GDH-TPI counter-1 = counter-screen for M. tuberculosis FBA inhibitors: GDH-TPI coupled enzymes. GDH-TPI coupled enzyme counterscreen, NADH absorbance. hit rate 1.2% among 360,000. inhibition, % at 4.8 µM. AID 588335; in the data active means inhibition above about 30%;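 further: 0% = DMSO wells and 100% = wells lacking the enzyme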
FBA Mtb inh = inhibitors of M. tuberculosis fructose-bisphosphate aldolase. hit rate 2.3% among 360,000. inhibition, % at 1 µM. purified M. tuberculosis FBA, fluorescence read-out. AID 588726. P9WQA3;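 further: 0% = vehicle and 100% = reference inhibitor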
RecA intein inh = Mtb RecA intein splicing inhibition. cell-free RecA intein splicing, fluorescence. hit rate 0.75% among 290,000. inhibition, % (no concentration beside the values); in the data active means inhibition above about 30%; inconclusive means no clear call, values can overlap the other calls;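 further: 0% = vehicle wells and 100% = reference inhibitor control wells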
Target sequence (P9WHJ3 whole entry, looked up): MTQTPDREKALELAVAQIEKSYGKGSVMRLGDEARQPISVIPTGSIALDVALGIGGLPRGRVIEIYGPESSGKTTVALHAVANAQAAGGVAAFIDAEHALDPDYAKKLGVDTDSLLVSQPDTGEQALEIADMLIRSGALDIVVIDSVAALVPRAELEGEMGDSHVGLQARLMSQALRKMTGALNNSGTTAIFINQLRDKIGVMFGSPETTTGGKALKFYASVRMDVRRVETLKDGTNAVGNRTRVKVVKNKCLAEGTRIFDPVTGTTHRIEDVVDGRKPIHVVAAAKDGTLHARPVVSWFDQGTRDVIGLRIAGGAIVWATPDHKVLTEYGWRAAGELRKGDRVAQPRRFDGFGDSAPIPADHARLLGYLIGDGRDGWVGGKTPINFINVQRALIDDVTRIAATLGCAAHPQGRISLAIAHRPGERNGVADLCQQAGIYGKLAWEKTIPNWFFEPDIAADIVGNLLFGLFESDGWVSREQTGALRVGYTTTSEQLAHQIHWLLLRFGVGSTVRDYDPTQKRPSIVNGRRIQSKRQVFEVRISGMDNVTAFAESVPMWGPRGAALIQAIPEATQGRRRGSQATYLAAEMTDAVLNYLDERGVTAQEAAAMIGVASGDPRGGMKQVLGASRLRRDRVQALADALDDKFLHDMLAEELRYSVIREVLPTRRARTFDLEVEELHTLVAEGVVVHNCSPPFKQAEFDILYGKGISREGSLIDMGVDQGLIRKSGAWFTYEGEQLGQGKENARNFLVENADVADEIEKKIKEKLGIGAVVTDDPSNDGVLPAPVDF
Mtb FBA confirm = confirmation of M. tuberculosis fructose-bisphosphate aldolase inhibitors; inhibition, % at 1 µM; purified M. tuberculosis FBA, fluorescence read-out; hit rate 78% among 5,600; shares compounds with FBA Mtb inh;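 further: 0% = vehicle wells and 100% = reference inhibitor wells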
GDH-TPI counter-2 = GDH-TPI inhibition counter-screen for FBA inhibitors | shares compounds with FBA Mtb inh | GDH-TPI coupled enzyme counterscreen, fluorescence | inhibition, % at 1 µM | hit rate 81% among 5,600; in the data active means inhibition above about 10%
GDH-TPI DR = counter-screen for M. tuberculosis FBA inhibitors: GDH-TPI dose response | shares compounds with FBA Mtb inh | GDH-TPI coupled enzyme assay, fluorescence, artifact counterscreen | IC50, µM | hit rate 79% among 170 | AID 652145; call rule not given here
* marks the source's active call; other numbers are inactive results; ? = inconclusive; . = no result given; + = active, no number. Unless noted, no stated cut-off is given here; in the data, active means inhibition above about 27%; inactive means the rest.

SMILES	UGM FP inh	Rv3671c inh	Mtb betalactam	GDH-TPI counter-1	FBA Mtb inh	RecA intein inh	Mtb FBA confirm	GDH-TPI counter-2	others
CC(=O)c1c(C)[nH]c(C(=O)Nc2cccc(C(F)(F)F)c2)c1C	0	-19	0	-2	0	2	.	.
C=CC[C@H](CC(=O)N(CCO)Cc1ccccc1)C(=O)N[C@H](C)COC(=O)[C@@H](CC=C)CC(=O)OC(C)(C)C	0	-6	-3	-3	-1	.	.	.
COc1ccc2oc(C(=O)OCC(=O)NCC3CCCO3)c(C)c2c1 (centres undefined)	3	1	-3	9	36*	-3	91*	81*
COc1ccc(CC(=O)Nc2ccc(N(C)C)c3ccccc23)cc1	-1	0	4	3	34*	-1	+	128*
Cc1c(CCC(=O)O)c(=O)oc2cc(OCc3ccccc3Br)ccc12	2	-3	4	9	61*	2	99*	69*
O=C(CSc1nc(-c2ccco2)cc(C(F)(F)F)n1)Nc1ccc2c(c1)OCO2	1	3	-7	16	-2	0	.	.
CCCc1cc(=O)oc2cc(C)cc(OCC(=O)Nc3cccnc3)c12	-1	-27	-1	11	82*	-9	7	0
CC(C)(C)C(=O)OCC12CCC(O1)C1(C)C(=O)OCC21 (centres undefined)	5	8	-3	0	47*	-1	-6	-4
O=C(C[C@@H]1C/C=C\C[C@@H](Cc2ccc(F)cc2)C(=O)OC[C@@H]2CCCN2C1=O)NCCO	.	9	-1	3	-3	.	.	.
N#Cc1c(N)nc2c(c1-c1ccccc1)CCC2	1	-2	2	11	61*	.	119*	91*
CCN(CC)C(=O)c1cc2c(=O)n3cccc(C)c3nc2s1	1	4	2	12	69*	-15	148*	143*
Cc1oc2c(c(C)cc3oc(=O)c(CC(=O)NCCC(=O)O)c(C)c32)c1C	-2	.	1	23	31*	-8	159*	99*
CCOC(=O)CCc1c(C)n(CC)c2cc(-c3ccccc3OC)nn2c1=O	1	-3	-9	8	67*	0	+	+
CC1=C(C(=O)N2CCCCCC2)CC(CC(=O)NCc2cccs2)C(=O)N1Cc1ccccc1 (centres undefined)	.	.	.	.	-3	.	.	.
CCC1(CCC(C)C)SC(N)=NC1=O (centres undefined)	.	.	.	17	3	.	.	.
CC(C)(O)[C@H](O)COc1c2ccoc2cc2oc(=O)ccc12	-1	-1	13	15	2	-2	.	.
CC[C@H]1C(Nc2ccccc2)C[C@@H]2CCN3C(=O)CC[C@H]1[C@H]23 (some centres undefined)	.	.	.	2	0	.	.	.
CCn1c(-c2ccc(N)cc2)nc2ccccc21	-1	5	2	3	83*	-1	102*	78*
CCc1nc(N2CCOCC2)c(C#N)c2c1CCCC2	1	-14	15	2	38*	4	+	+
CCc1cc(=O)oc2cc(C)cc(OC(C)C(=O)NC3CCN(Cc4ccccc4)CC3)c12 (centres undefined)	0	-6	-4	1	51*	1	14	0	GDH-TPI DR=3*
Nc1nc(N2CCCCC2)nc2ccccc12	0	-1	-9	13	31*	0	44*	37*
Clc1ccc(-c2ccc(C=Nc3ccc(N4CCOCC4)cc3)o2)c(Cl)c1	4	-21	-6	7	-1	-3	.	.
O=C(CSc1nc2ccccc2c(=O)[nH]1)Nc1ccc(C(=O)O)cc1	4	0	5	11	6	-3	.	.
O=C(COC(=O)CN1C(=O)C2CCCCC2C1=O)NCc1ccc(Cl)cc1Cl (centres undefined)	1	6	-5	4	1	.	.	.
COc1ccc2oc(=N)c(-c3nnc4n3CCCCC4)cc2c1	0	1	-3	5	32*	-17	17	9	GDH-TPI DR=>10
SMILES	UGM FP inh	Rv3671c inh	Mtb betalactam	GDH-TPI counter-1	FBA Mtb inh	RecA intein inh	Mtb FBA confirm	GDH-TPI counter-2	others
COc1ccccc1N1C(=O)C(Cl)=C(N2CCCC2)C1=O	0	-6	-7	11	-2	-1	.	.
O=c1oc(CCO)cc2ccc(C#Cc3ccsc3)cc12	2	-1	25	8	45*	.	82*	52*
Cc1ccc(C)c(/C=N/n2cc(-c3ccccc3)[nH]c2=S)c1	0	3	1	1	43*	-2	+	+
O=C(c1ccco1)N1N=C(c2ccco2)CC1c1ccc(Cl)cc1Cl (centres undefined)	1	-13	-7	18	1	.	.	.
CCCCCCn1c(-c2cccs2)n[nH]c1=S	-4	-10	9	183*	48*	3	-4	-7
Cc1cccn2c(=O)c3cc(C(=O)NC4CCCCC4)c(=N)n(Cc4ccccc4)c3nc12	3	4	99	4	62*	-466	103*	89*
Cc1ccc(OCC(=O)Nc2ccc(O)c(C(=O)O)c2)cc1C	2	5	-2	-7	72*	2	+	+
Cc1cc(=O)oc2cc(NC(=O)CCOc3ccccc3)ccc12	1	-18	49	16	20	.	.	.
COc1cccc(/C=C2\SC(N3CCC(C)CC3)=NC2=O)c1OC	0	-1	1	20	3	1	.	.
O=C(Cc1cccc2ccccc12)Nc1ccc(-c2cc3ccccc3oc2=O)cc1	1	-23	0	22	53*	-14	75*	49*
CSCCC(NS(=O)(=O)c1ccc(C)cc1C)C(=O)Nc1cccnc1 (centres undefined)	-1	0	-1	9	-4	.	.	.
O=C(O)CSc1nc(-c2ccccc2)c(-c2ccccc2)[nH]1	3	6	9	-3	29*	0	1	1
Cc1cc(OC(C)C(=O)NCCCn2ccnc2)c2c(C)c(C)c(=O)oc2c1 (centres undefined)	0	-3	-4	11	79*	0	134*	99*
COc1ccc(-c2csc(=NCCO)n2-c2ccccc2)cc1	-1	.	9	0	0	0	.	.
COc1cccc2c1OCC(CN1CCN(CCC(C)C)C(CCO)C1)=C2 (centres undefined)	0	2	-5	6	4	2	.	.
O=C1NC(=O)c2cc3ccccc3cc21	3	-8	-9	3	37*	.	34*	24*
Cc1cccc(NC(=O)CN2C(=O)N/C(=C/c3ccc(C)o3)C2=O)c1	1	-2	0	29	-1	-1	.	.
CCOC(=O)c1[nH]c2cc3c(cc2c1NC(=O)CN1CCc2ccccc2C1)OCO3	-1	-7	-10	23	81*	0	12	6	GDH-TPI DR=1.3*
COc1ccc2oc(C(=O)OCC(=O)NC3(C#N)CCCC3)c(C)c2c1	-5	0	4	-3	35*	1	+	+
